Test results: PubChem BioAssay (Tox21)
Several values for one entry are separate records, joined by “and”; a condition that tells them apart may be missing. Equal values may be shown once. Results filed as inconclusive are left out. A number with no mark means an inactive call. Activity calls are given as the source filed them. Calls come from the whole dose curve; as a rule, active = well fitted activation curve with a large enough effect in the repeat runs; inconclusive = weak or mixed curves; inactive = flat fitted curve, though single readings scatter.

Assay: A CellTox Green Cytotoxicity Assay to monitor cytotoxicity in HepG2 cells - 24 hour (AID 1224878); note: nearly all actives have a fitted effect of over 45% in size
Conditions: CellTox Green fluorescence; series mostly up to 76.8 µM; cytotoxicity: at the top concentration
Description: National Center for Advancing Translational Sciences [NCATS]
NIH Chemical Genomics Center [NCGC]
U.S. Environmental Protection Agency [EPA]
National Institutes of Environmental Health Sciences [NIEHS]
National Toxicology Program [NTP]
Cell-based models are critical for drug discovery. Determining the natural cytotoxic effects resulting from test compounds is an essential research activity. A CellTox Green Cytotoxicity Assay to monitor cytotoxicity in real time of continues cell culture during 40 hours of the compound treatment was used to screen Tox21 10K library compounds in HepG2 cells. CellTox Green Cytotoxicity Assay is a nonlytic, homogeneous, biofluorescent method to measure cytotoxicity in cell culture after experimental manipulation. The assay system uses a proprietary asymmetric cyanine dye that is excluded from viable cells but preferentially stains the dead cell's DNA. […] Viable cells produce no appreciable increases in fluorescence. Therefore, the fluorescence signal produced by the binding interaction with dead cell DNA is proportional to cytotoxicity.
The mixture of HepG2 cell suspension and reagents were dispensed at 600cells/6 ul/well in 1536-well tissue culture treated black solid bottom plates using a Multidrop dispenser. After the assay plates were incubated at a 37 C/5% CO2 incubator for 5 hours, 23 nL of compounds dissolved in DMSO, positive and negative controls was transferred to the assay plate by a pintool work station. The plates were incubated at 37 C for 40 hours. The fluorescence intensity were measured at 0h, 8h, 16h, 24h, 32h and 40h time points using ViewLux plate reader during compound treatment.
% is set by controls: 0 for no effect and ±100 for the full control effect; potency is the fitted concentration of half-maximal effect.

| Structure (SMILES) | cytotoxicity | Potency |
| --- | --- | --- |
| C[C@@H](Oc1ccc(Cl)cc1Cl)C(=O)O | -7.06% | – |
| N#CCCO | -12.2% | – |
| CCCCN(CCCC)C(=S)[S-].CCCCN(CCCC)C(=S)[S-].[Zn+2] | – | 34.7 µM (active) |
| ClC(Cl)=C(Cl)Cl | 4.71% | – |
| CC(=[OH+])/C=C(/C)[O-].CC(=[OH+])/C=C(\C)[O-].CC(=[OH+])/C=C(\C)[O-].[Al] | -13.6% | – |
| O=C1NCN(c2ccccc2)C12CCN(CC1COc3ccccc3O1)CC2 (stereo not given) | 23.4% [at 35.3 µM] | – |
| C[C@@H]1O[C@@H](O[C@H]2C[C@@H](O)[C@]3(CO)[C@H]4[C@H](O)C[C@]5(C)[C@@H](C6=CC(=O)OC6)CC[C@]5(O)[C@@H]4CC[C@]3(O)C2)[C@H](O)[C@H](O)[C@H]1O | – | inactive |
| COP(=O)(OC)SCn1c(=O)oc2cc(Cl)cnc21 | 15.8% | – |
| BrCBr | -9.05% | – |
| CN(C)C(=S)[S-].CN(C)C(=S)[S-].[Cu+2] | – | 2.38 µM (active) |
| CC(=O)C(Cl)(Cl)Cl | 0.563% | – |
| NC(=O)c1ccc(N)nc1 | -0.253% | – |
| CCCCCCCCCCCCCN1CC(C)OC(C)C1 (stereo not given) | -0.115% | – |
| CC(C)[C@H](C(=O)O[C@H](C#N)c1cccc(Oc2ccccc2)c1)c1ccc(Cl)cc1 | -8.7% | – |
| Clc1ccc(-c2ccccc2)cc1 | -14.3% | – |
| CN(C)[C@@H]1C(=O)C(C(N)=O)=C(O)[C@@]2(O)C(=O)C3=C(O)c4c(O)ccc(Cl)c4[C@@](C)(O)[C@H]3C[C@@H]12 | -4.66% | – |
| Oc1ccc(C(c2ccc(O)cc2)(C(F)(F)F)C(F)(F)F)cc1 | – | 54.7 µM (active) and 24.5 µM (active) |
| O=C/C(Cl)=C(/Cl)C(=O)O | – | inactive |
| N#CCCSCCC#N | 5.54% | – |
| CC(C)OC(=S)S | 12.1% | – |

| Structure (SMILES) | cytotoxicity | Potency |
| --- | --- | --- |
| CCOC(=O)C1(c2ccccc2)CCN(CCC(C#N)(c2ccccc2)c2ccccc2)CC1 | -14.7% [at 35.3 µM] | – |
| Clc1ccc(C(c2ccc(Cl)cc2)C(Cl)(Cl)Cl)cc1 | – | inactive |
| Cc1cc(C(F)(C(F)(F)F)C(F)(F)F)ccc1NC(=O)c1cccc(I)c1C(=O)NC(C)(C)CS(C)(=O)=O | -12.2% [at 35.3 µM] | – |
| Nc1ccc(Cl)cc1C(=O)c1ccccc1 | 1.99% | – |
| CC(C)CC(C)(c1ccc(O)cc1)c1ccc(O)cc1 | – | 43.8 µM (active) |
| CC(C)(c1ccc(O)c(-c2ccccc2)c1)c1ccc(O)c(-c2ccccc2)c1 | – | 49 µM (active) |
| CC1(C)[C@H](C(=O)O[C@H](C#N)c2cccc(Oc3ccccc3)c2)[C@@H]1/C=C(\Cl)C(F)(F)F | – | inactive |
| Cc1cc(C)cc(OP(=O)(Oc2cc(C)cc(C)c2)Oc2cc(C)cc(C)c2)c1 | -3.07% | – |
| CC(C)C(=O)Cl | -3.13% | – |
| N#CC(Cl)Cl | 5.46% | – |
| C[C@@H]1CC[C@@]2(OC1)O[C@H]1[C@@H](O)[C@H]3[C@@H]4CC[C@H]5C[C@@H](O[C@@H]6O[C@H](CO)[C@H](O[C@@H]7O[C@H](CO)[C@@H](O)[C@H](O[C@@H]8OC[C@@H](O)[C@H](O)[C@H]8O)[C@H]7O[C@@H]7O[C@H](CO)[C@@H](O)[C@H](O[C@@H]8O[C@H](CO)[C@@H](O)[C@H](O)[C@H]8O)[C@H]7O)[C@H](O)[C@H]6O)[C@H](O)C[C@]5(C)[C@H]4CC[C@]3(C)[C@H]1[C@@H]2C | – | 11.6 µM (active) |
| [CH3][Hg][Cl] | – | 12.3 µM (active) |
| CCCCCCCCCCBr | 17.8% | – |
| CC(C)C1CCC(Cc2ccc(Cl)cc2)C1(O)Cn1cncn1 (stereo not given) | – | 43.2 µM (active) |
| Cc1cc(Cl)ccc1O[C@H](C)C(=O)O | -11.1% | – |
| CC1(C)C(/C=C(\Cl)C(F)(F)F)C1C(=O)OC(C#N)c1cccc(Oc2ccccc2)c1 (stereo not given) | -2.61% | – |
| O=[N+]([O-])c1cc(C(F)(F)F)c(Cl)c([N+](=O)[O-])c1Cl | – | 24.5 µM (active) |
| c1cc[c]([Sb]([c]2ccccc2)[c]2ccccc2)cc1 | -0.0604% | – |
| ClCCN1CCOCC1 | -14.4% | – |
| N#CNC#N | -0.279% | – |
